{
  "source": "PubChem BioAssay (NCI)",
  "note": "The panel holds about 83,000 compounds, 20% with a hit somewhere; the sample as a whole holds those more often.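 Cell lines were cultured in 96-well plates, exposed to a single compound concentration, and assessed for percent growth 48 hours later.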 The source made the active and inactive calls.",
  "data": [
    {"system": "SN12C renal", "test": "NCI-60 one-dose screen, 48 h (100 = growth as untreated, 0 = no growth, -100 = all killed)", "conditions": "10 µM unless noted", "protocol": "Growth inhibition of the SN12C human tumor cell line is measured as a screen for anti-cancer activity. Cells are grown in 96 well plates and exposed to the test compound for 48 hours. Compounds are tested at a single concentration, which is 10^-5 M for most compounds. The reported endpoint is percent growth (GI% or GIPRCNT), where numbers from 0 - 100% represent growth inhibition, and numbers from -100% - 0 represent cell death. For example, a value of 40 represents 60% growth inhibition. A value of 0 means no net growth occurred over the course of the experiment. A value of -40 indicates 40% of cells at the beginning of the experiment died by the end of the experiment. A value of -100 means all cells are dead at the end of the experiment.\nNCI-60 Human Tumor Cell Lines Screen was performed using the standard one-dose NCI protocol, which is described in more detail at https://dtp.cancer.gov/discovery_development/nci-60/default.htm.\nCompounds with GIPRCNT values below 10 were considered active. Activity score was based on GIPRCNT using the following formula: […]\nScore is 0 for GIPRCNT values of 100 or above, 50 for GIPRCNT values of 0, and 100 for GIPRCNT values of -100.", "values": [
      {"smiles": "COc1cc(/C=C/c2cc(/C=C/c3ccc(O)c(OC)c3)n(-c3ccccc3)c(=O)n2)ccc1O", "growth": "71.4% (inactive)"},
      {"smiles": "N=C(N)c1ccc(S(N)(=O)=O)cc1", "growth": "94.5% (inactive)"},
      {"smiles": "CC(C)=CCC/C(C)=C/CC/C(C)=C/CSC[C@H](NC(=O)CCCCCN1CCN(C)CC1)C(=O)NC1CCCCCC1", "growth": "87.4% (inactive)"},
      {"smiles": "c1cc(N2CCCC2)c2nc(-c3[nH]ncc3Nc3ncnc4[nH]ccc34)[nH]c2c1", "growth": "-13.7% (active)"},
      {"smiles": "N#CC1c2ccccc2-c2ccccc2N1C(=O)c1ccccc1", "note": "(stereo not given)", "growth": "33.3% (inactive)"},
      {"smiles": "CCc1ccccc1NC(=O)c1sc2nc3c(cc2c1N)CCCC3", "growth": "34.9% (inactive)"},
      {"smiles": "NC1=C(C/C(N)=N\\O)C(c2ccccc2Cl)c2c(ccc3ccccc23)O1", "note": "(stereo not given)", "growth": "91.3% (inactive)"},
      {"smiles": "C=C(C)[C@@H]1CC[C@]2(C=NCCCNCCCCNCCCN)CC[C@]3(C)[C@H](CC[C@@H]4[C@@]5(C)CCCNC(C)(C)[C@@H]5CC[C@]43C)[C@@H]12", "growth": "91.1% (inactive)"},
      {"smiles": "CCCCCCCN(CCCCCCC)C(=N)c1ccnc2ccccc12", "growth": "-42% (active)"},
      {"smiles": "COC(=O)CNc1nc(N(C)O)nc(N(C)O)n1", "growth": "49.8% (inactive)"},
      {"smiles": "Fc1cccc(-c2[nH]nc3nc(Nc4cccnc4)sc23)c1", "growth": "58.5% (inactive)"},
      {"smiles": "O=C(O)/C(=C/c1ccc(O)cc1)c1ccccc1", "growth": "96.9% (inactive)"},
      {"smiles": "C=CC(=O)N[C@H](Cc1ccc(-c2cc(Cl)cc(Cl)c2)cc1)[C@H](O)[C@@H](O)C(=O)O", "growth": "98.5% (inactive)"},
      {"smiles": "Cc1cc(C)nc(NC(N)=NCCc2ccccc2)n1", "growth": "45.1% (inactive)"},
      {"smiles": "C=C1CC[C@@H](C(=O)OC)Cc2nc(C)ccc21", "growth": "96.4% (inactive)"},
      {"smiles": "CCN(CC)c1ccc(/C=C/c2cc(C)c3ccccc3n2)cc1", "growth": "60% (inactive)"},
      {"smiles": "Clc1ccc(Cn2cc(-c3nc4ccc(Br)nc4n3Cc3ccc(Cl)cc3)c3cccnc32)cc1", "growth": "86.8% (inactive)"},
      {"smiles": "CC(C)(C)CC(C)(C)c1ccc(OCCOCC[N+](C)(C)CC(=O)[O-])cc1", "growth": "103% (inactive)"},
      {"smiles": "Cn1cc(-c2nc(-c3c[nH]c4ncccc34)cs2)c2cc(F)ccc21", "growth": "51.3% (inactive)"},
      {"smiles": "COc1cc(/C=N/Nc2ncnc3c2c(C)nn3-c2ccc(F)cc2)ccc1O", "growth": "85.1% (inactive)"},
      {"smiles": "CC1=NN(c2ccc(S(=O)(=O)O)cc2Cl)C(=O)C1", "growth": "100% (inactive)"},
      {"smiles": "C#CCn1c(C)cc(C)c(C#N)c1=O", "growth": "100% (inactive)"},
      {"smiles": "C#Cc1cccc(NC(=O)C2CCCN(C(=O)CCl)C2)c1", "note": "(stereo not given)", "growth": "9.7% [8.25 µM] (active)"},
      {"smiles": "O=C(/C=C\\c1ccc2c(c1)OCO2)/C=C/c1ccc2c(c1)OCO2", "growth": "86.5% (inactive)"},
      {"smiles": "COc1cnc2c(c1)C(=O)c1c-2n(CCCN2CCN(CCO)CC2)c(=O)c2cc([N+](=O)[O-])ccc12", "growth": "54% (inactive)"},
      {"smiles": "COC1=C(Br)C(=O)C(OC)=C(Br)C1=O", "growth": "95.2% (inactive)"},
      {"smiles": "COc1ccc(-c2cc(=O)oc3ccc(Cl)cc23)cc1F", "growth": "30.6% (inactive)"},
      {"smiles": "O=C(N/N=C\\c1c(O)ccc2ccccc12)C1CC1", "growth": "66.5% (inactive)"},
      {"smiles": "COc1ccc2nc(-c3c(-c4ccccc4)nc4ncccn34)[nH]c2c1", "growth": "104% (inactive)"},
      {"smiles": "CC(C)C[C@@H](NC(=O)[C@@H](Cc1ccccc1)NC(=O)c1cnccn1)B1O[C@H]2[C@H](O)[C@@H](C(=O)NCCCC[C@@H]3NC(=O)[C@@H](Cc4ccccc4)NC(=O)[C@H](CC(=O)O)NC(=O)CNC(=O)[C@H](CCCN=C(N)N)NC3=O)O[C@@H](CN)[C@H]2O1", "growth": "-29.5% (active)"},
      {"smiles": "COc1c(N)c2c(c([N+](=O)[O-])c1OC)C(=O)OC2", "growth": "93.5% (inactive)"},
      {"smiles": "COC(=O)C(Cc1ccccc1)n1cc(COc2nc(Cl)nc(Nc3ccc(Cl)cc3)n2)nn1", "note": "(stereo not given)", "growth": "96.5% (inactive)"},
      {"smiles": "CC(=O)Cc1nsc(NC(=O)c2ccoc2COc2ccccc2)n1", "growth": "90.2% (inactive)"},
      {"smiles": "Cc1cc(C=O)c(C)c2c1[nH]c1ccccc12", "growth": "95.8% (inactive)"},
      {"smiles": "N=C(N)c1ccc(-c2ccc(-c3cc(F)cc(F)c3)o2)nc1", "growth": "86.9% (inactive)"},
      {"smiles": "O=C1/C(=C\\C(Cl)=C/c2ccc([N+](=O)[O-])cc2)SC(=S)N1CCc1ccc(O)cc1", "growth": "-9.23% (active)"},
      {"smiles": "Cn1cccc1/C=C1/SC(=S)N(CCc2ccc(O)cc2)C1=O", "growth": "60% (inactive)"},
      {"smiles": "CCOc1ccc(NC(=O)c2ccoc2COc2ccccc2)cc1", "growth": "99.1% (inactive)"},
      {"smiles": "C=C(C)[C@@H]1CC[C@]2(CN)CC[C@]3(C)[C@H](CC[C@@H]4[C@@](C)(CCCN)[C@H](C(=C)C)CC[C@]43C)[C@@H]12", "growth": "82.5% (inactive)"},
      {"smiles": "C[C@H]1OC(=O)/C=C/[C@@H](O)[C@@H](O)CCCCCCCC[C@@H]1O", "growth": "101% (inactive)"}
    ]}
  ]
}
